The whole screen tested about 96,000 compounds, of which about 20,000 (21%) were called active. A selection follows. Values without a mark were called inactive.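 Rule for the calls: active = CYP2C19 inhibition above a set limit at 5 µM in the primary screen (cut at about 50% in these data); inactive = the rest.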

One may read the inhibition as the relative decrease from the control value, in per cent.

The test deals with Cytochrome P450 2C19 (Homo sapiens) (UniProt P33261). The test can be described thus: blockers of cytochrome P450 2C19 activity – biochemical, luminescence, ADME assay, primary screen (AID 778).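 Note: plate controls were negative control wells for no effect and 2.5 mM tranylcypromine positive control for full effect.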 The conditions noted are these: CYP2C19 Supersomes, luciferin-H EGE luminescence, 30 min; at 5 µM; active compounds read high.
Chain of Cytochrome P450 2C19 (Homo sapiens) (P33261 whole entry, looked up): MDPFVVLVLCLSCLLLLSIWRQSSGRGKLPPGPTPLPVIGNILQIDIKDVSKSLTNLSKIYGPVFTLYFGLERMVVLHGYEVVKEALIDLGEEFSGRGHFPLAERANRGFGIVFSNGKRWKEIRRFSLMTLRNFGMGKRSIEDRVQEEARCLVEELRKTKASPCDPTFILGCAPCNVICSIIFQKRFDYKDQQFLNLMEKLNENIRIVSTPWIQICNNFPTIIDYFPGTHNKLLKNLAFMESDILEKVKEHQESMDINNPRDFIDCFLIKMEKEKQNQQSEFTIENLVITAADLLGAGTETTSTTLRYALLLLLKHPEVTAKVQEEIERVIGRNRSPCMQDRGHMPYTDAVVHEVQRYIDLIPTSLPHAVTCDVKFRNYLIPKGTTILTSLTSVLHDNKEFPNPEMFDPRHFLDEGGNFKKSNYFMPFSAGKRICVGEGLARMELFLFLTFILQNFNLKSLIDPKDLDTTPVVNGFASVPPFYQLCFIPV
As for `Cn1c(SCC(=O)Nc2cccc(NC(=O)c3cccs3)c2)nnc1-c1ccncc1`, the inhibition was 54% (active). For `O=C(CC(O)(C(F)(F)F)C(F)(F)F)Nc1ccc(Cl)c(Cl)c1`, the inhibition is 77% (active).

Take `CCOC(=O)N1CCN(S(=O)(=O)c2cc3c(cc2C)NC(=O)CO3)CC1`: the inhibition was 12.1%. Under `CCOC(=O)C1CCCN(C(=O)c2cncc(Br)c2)C1` (stereo not drawn) stands 82.7% (active).

With `Cc1ccc(/C=N/NC(=O)Cn2nc(C)c(Br)c2C)o1`, the inhibition is 50.5% (active). Under `ON=C1/C(=N\O)CC2(C/C1=N/O)OCCO2` stands -10.5%. Under `CCOC(=O)c1sc(NC(=O)CSc2nc(C)cc(C(F)(F)F)n2)c(C#N)c1C` stands 19.8%; under `CCc1ccccc1NC(=O)/C(=C/c1ccccc1)c1ccccc1`, 28.8%. For `O=C(NCCCN1CCN(Cc2ccccc2)CC1)C1CCN(S(=O)(=O)N2CCCC2)CC1`, the inhibition was -1.9%.

As for `COc1ccc(-c2oc(/N=C/N3CCCC3)c(C#N)c2-c2ccc(OC)cc2)cc1`, the inhibition is 59.3% (active). For `O=C(c1ccco1)N1CCN(C(=O)C2CCCN(S(=O)(=O)c3cccc4nsnc34)C2)CC1` (stereo not drawn) the value was 1.6%. Under `O=C1CSC(c2ccc(Cl)cc2)N1` (stereo not drawn) stands 13.7%. Under `CCCCN(CCCC)C(=O)CCS(=O)(=O)c1ccc2c(c1)n(C)c(=O)c(=O)n2C` stands 3.1%.

As for `CCCCn1c(SCC(=O)NCC2CCCO2)nc2ccc(N3CCOCC3)cc2c1=O` (stereo not drawn), the inhibition is 34.3%. As for `O=C(NCc1ccco1)C1CCCN(S(=O)(=O)c2ccccc2)C1` (stereo not drawn), the inhibition is 40.8%. Under `Cc1cc(N(C)C)cc(C)[n+]1[O-]` stands -6.3%. For `Cc1nc2ccccc2c(-c2ccccc2)c1C(=O)c1ccccc1`, the inhibition was 12%. For `Cc1ccc(-n2c(SCC(=O)Nc3ccc4c(c3)OCO4)nnc2-c2ccoc2C)cc1`, the inhibition was -13%.

On to `COC(=O)CCSc1nccn1Cc1ccccc1`, for which the inhibition is 76.8% (active). `CCOc1ccccc1NC(=O)c1cc(S(=O)(=O)N2CCC3(CC2)OCCO3)ccc1F`: the inhibition was 9.8%. Under `CCC1CCCCN1CCCNC(=O)C1CCC(Cn2c(=O)[nH]c3ccccc3c2=O)CC1` (stereo not drawn) stands 6%. Under `O=C(COc1ccccc1)NCCc1nc2ccccc2[nH]1` stands 65.9% (active); under `O=C(/C=C/c1ccc(Cl)cc1Cl)NCc1ccco1`, 31.8%. Under `CCOC(=O)c1csc(NC(=O)c2ccc(S(=O)(=O)N3CCCC3)cc2)n1` stands -7%; under `COc1ccc(-c2c3c(=O)n(C)c(=O)n(C)c3cn2-c2cccc(OC)c2)cc1`, -4%; under `CC1CC(C)CN(S(=O)(=O)c2cccc(C(=O)N3C(=O)c4cccc(N)c4C3=O)c2)C1` (stereo not drawn), 5.9%.

In the case of `COc1ccccc1CNS(=O)(=O)c1ccc(C)cc1`, the inhibition is 92.5% (active). For `Cc1ccc(N(NC(=O)C(C)(C)O)C(=O)c2ccccc2)cc1C` the value was 14.9%.

For `COc1ccc(-c2nc3ccccc3n2CCC(C)C)cc1OC`, the inhibition was 61.3% (active). For `CN(Cc1nc2ccccc2c(=O)[nH]1)Cc1cc(=O)oc2ccc3ccccc3c12` the value was 2.9%. As to `O=S(=O)(O)c1nc2ccccc2n1Cc1ccc(Cl)cc1`, the inhibition is 2.7%. For `O=C(CSc1nnc(-c2ccco2)o1)NCC(=O)c1ccccc1` the value was 0.5%; for `O=C(Nc1ccccc1)Nc1ccccc1C(=O)NCc1ccco1`, 79.3% (active). For `CC(C)C(=O)OCC(=O)Nc1ccc2c(c1)CCC2` the value was 16.8%.

Take `COC(=O)CSc1snnc1-c1ccc(Cl)c(Cl)c1`: the inhibition is 44.8%. Under `c1ccc(CCN2CN=C(Nc3nc4ccccc4o3)NC2)cc1` stands 29.5%. For `c1ccc2c(C[n+]3csc4ccccc43)cccc2c1` the value was 60.7% (active); for `Cc1ccc(OCC(=O)Nn2cnc3ccccc32)cc1`, 17.2%. For `CCN1CCN(C(c2cccnc2)c2cc(Cl)c3cccnc3c2O)CC1` (stereo not drawn) the value was 17.2%; for `COc1ccc(-c2nnco2)cc1OC`, 11.8%; for `C/C(=N/NC(=O)c1cc(Cl)ccc1O)C12CC3CC(CC(C3)C1)C2`, 0.2%. As for `CN1CCN(C(=O)Cn2c(C(F)(F)F)nc3ccccc32)CC1`, the inhibition was -11.1%. Under `Cn1c2c(c(=O)n(C)c1=O)C(c1cccc([N+](=O)[O-])c1)Nc1ccccc1O2` (stereo not drawn) stands 18.9%.

`COc1ccccc1NC1=NC(c2ccc(Cl)cc2)N=C(N)N1` (stereo not drawn): the inhibition was 92.6% (active). For `CCOc1ccc(C(CC(=O)O)NC(=O)COc2ccccc2)cc1` (stereo not drawn) the value was -2.9%. `COC(=O)c1ccc(NC(=O)c2ccccc2NS(=O)(=O)c2ccccc2)cc1`: the inhibition was 41.7%. For `C=CCOC(=O)C1=C(C)NC(C)=C(C(=O)OCC=C)C1c1cccs1` the value was 77% (active); for `Fc1ccc(CSc2nnc(-c3cc4c(s3)-c3ccccc3CC4)o2)cc1`, 31.9%; for `COc1ccc2c(c1)OC(O)(C(F)(F)C(F)F)CC2=O` (stereo not drawn), 47.3%. Under `Cc1oc2nc(SCC(=O)NCc3cccnc3)nc(N)c2c1C` stands 8%.

For the compound `Cc1ccc(C(=O)Nc2nnc(-c3cccs3)s2)cc1C`, the inhibition is -8.8%.

`c1n[nH]c(NCc2ccc3c(c2)OCO3)n1`: the inhibition was -7.6%. For `CCOc1ccc(NC(=O)N2CCN(CC)CC2)cc1` the value was -6.1%. Under `O=C(C1=C(O)C(=O)N(Cc2ccccc2)C1c1ccco1)c1ccco1` (stereo not drawn) stands -22.3%. For `Cc1ccc(C(=O)Nc2ccc3c(c2)OCO3)cc1S(=O)(=O)N1CCCCC1` the value was 92.3% (active); for `Cc1cc(-n2nc(C)cc2C)n2nc(C)c(-c3ccccc3)c2n1`, 21.4%; for `O=C(CSc1nnc(-c2c[nH]c3ccccc23)o1)c1ccccc1`, 16.6%. For `Cc1ccc(C(=O)/C=C/c2c(C)nn(-c3ccccc3)c2Cl)cc1`, the inhibition was 76.2% (active). Under `O=C(CNC(=O)c1ccco1)OCC(=O)c1ccccc1` stands 17.9%; under `CCc1c(O)nc(SCC(=O)Nc2ccccc2)n(C(C)CC)c1=O` (stereo not drawn), 0.7%; under `CCn1c2ccccc2c2cc(NC(=O)C/C(C)=N/NC(=O)c3ccccc3N)ccc21`, 54.7% (active). As to `COc1cc(OC)c(C(=O)Nc2ccc(N(C)C)cc2)cc1OC`, the inhibition is -11%. For `CCOC(=O)c1c(C)[nH]c(C(=O)COc2ccc3c(c2)OCO3)c1C` the value was 78.4% (active). Under `CCCNC(=S)NC1CC2CCCC(C1)N2CC(C)C` (stereo not drawn) stands 6.3%; under `CC(=O)Nc1ccc(S(=O)(=O)N2CCC(N(C)CCC(C)C)CC2)cc1`, 2.5%. With `Cc1nnc(C)n1/N=C/c1ccc(C(C)C)cc1`, the inhibition was 10.5%. Under `O=C(CN1C(=O)NC(Cc2ccccc2)(Cc2ccccc2)C1=O)NCC1CCCCC1` stands 41.6%. For `COc1cc2[nH]c(=O)n(CCC(=O)NC3CCN(Cc4ccccc4)CC3)c(=O)c2cc1OC` the value was -19%.

As for `CC(=O)Cc1nsc(NC(=O)c2ccc(COc3ccc(C)cc3)o2)n1`, the inhibition is 22.2%. Under `CCSc1nnc(-c2cc3c(s2)-c2ccccc2CC3)o1` stands -5.2%. For `CCOc1ccccc1NC(=O)Nc1cc(OC)ccc1OC` the value was 1.1%; for `CC1CCc2c(sc3c2C2=NS(=O)(=O)CCN2C=N3)C1` (stereo not drawn), -10%. Consider `N#Cc1c2c(c(N3CCN(CCO)CC3)n3c1nc1ccccc13)CCCC2`, for which the inhibition was 34.5%. Under `Cc1cc(C(=O)CC#N)c(C)n1CC(F)(F)F` stands 17%; under `COc1cc(OC)nc(NC(=O)CCl)n1`, -19.8%.

For the compound `COc1ccc(CC(=O)c2ccc(O)cc2O)cc1OC`, the inhibition was 88% (active). For `CCOC(=O)C1CCCCN1Cc1ccc(OC)c(OC)c1OC` (stereo not drawn) the value was 58.1% (active); for `Cn1c(=NC(=O)C2CC2)sc2cc(F)cc(F)c21`, 13.8%; for `CCOC(=O)c1c(NC(=O)CCl)sc(C(=O)N(CC)CC)c1C`, 56.1% (active). Under `CCN1C(=O)c2cccc3c(N)ccc1c23` stands 23.7%. For `CCOC(=O)/C=c1\s/c(=C\c2ccccc2OC)c(=O)n1CC(=O)N1CCOCC1` the value was -9.3%. On to `COc1cc2c(cc1OC)CN(C(=O)c1cc(=O)c3ccccc3o1)CC2`, for which the inhibition is 19.7%. Under `CCC(C(=O)Nc1ncccn1)(C(F)(F)F)C(F)(F)F` stands -8.1%; under `CCc1nc(C)ccc1OCC(=O)N(CC)CC`, 0.2%; under `CCCc1[nH]nc2c1C(c1ccc(OC)c(Cn3nc(C)c(Br)c3C)c1)C(C#N)=C(N)O2` (stereo not drawn), 8%. For `CCN(c1ccccc1)S(=O)(=O)c1ccc(NC(=O)C(C)(C)C)cc1` the value was 9.3%. For `O=C(NCc1cn2ccsc2n1)Nc1ccc(Cl)cc1` the value was 29.8%; for `CCOC(=O)N1CCC(O)(c2cc(C)c(C)cc2C)CC1`, 43.5%; for `Cc1cccc(S(=O)(=O)CC(=O)Nc2nc(-c3ccccc3)cs2)c1`, 35.4%. Take `CCOCCCNC(=O)C(NC(=O)c1ccc(=O)[nH]c1)c1ccc(Cl)cc1` (stereo not drawn): the inhibition is -4.8%.

For the compound `CCN(CC)CCNC(=O)C1c2ccccc2C(=O)N(C)C1c1cn(C)c2ccccc12` (stereo not drawn), the inhibition is -5.9%. Under `Cc1nnc(SCC(=O)N/N=C/c2cn(-c3ccccc3)nc2-c2ccc(F)cc2)n1-c1ccccc1` stands 3.9%. For `CC1CCc2c(c3ccccc3[nH]c2=O)O1` (stereo not drawn) the value was 25.5%; for `COc1nc(NCc2ccc(Cl)cc2)nc(OC)n1`, 58.5% (active). For `Cc1nc(C)c(-c2csc(NCCc3ccccc3)n2)s1` the value was 39.4%.

Consider `NC(=NC(=O)c1ccccc1)N1CCOCC1`, for which the inhibition was 12%.

For `COc1ccccc1N1CCN(C(=O)c2cc(-c3ccc(Br)cc3)on2)CC1`, the inhibition is -2.9%.

Turning to `CCC(c1nnnn1Cc1ccco1)N(CCc1ccccc1)Cc1cc2cccc(C)c2[nH]c1=O` (stereo not drawn), the inhibition is 38.3%.

The values above are taken from PubChem BioAssay AID778 (Sanford-Burnham Center for Chemical Genomics, 2007).
